Data reported in PubChem BioAssay (Tox21).
Results filed as inconclusive are left out. A number with no mark means an inactive call. Calls of active or inactive are those of the source. Calls come from the whole dose curve; as a rule, active = well fitted activation curve with a large enough effect in the signal ratio in the repeat runs (not every such curve was filed as active); inconclusive = weak or mixed curves; inactive = flat fitted curve, though single readings scatter; the % refers to the signal ratio.

Experiment: qHTS assay to identify small molecule agonists of the hypoxia (HIF-1) signaling pathway (AID 1224846)
Conditions: HRE-bla ME-180 cells, beta-lactamase ratio, 17 h; series mostly up to 76.8 µM
Excerpt: U.S. Tox21 Program National Center for Advancing Translational Sciences [NCATS] NIH Chemical Genomics Center [NCGC] U.S. Environmental Protection Agency [EPA] National Institutes of Environmental Health Sciences [NIEHS] National Toxicology Program [NTP] U.S. Food and Drug Administration [FDA] Tox21 Assay Overview: Hypoxia-inducible factor-1 (HIF-1) is the major hypoxia-regulated transcription factor that controls cellular responses to low oxygen concentration. HIF-1 is composed of two subunits: hypoxia responsive HIF-1-alpha and constitutively expressed HIF-1-beta, which is also known as aryl hydrocarbon receptor nuclear translocator. During hypoxic conditions, HIF-1-alpha heterodimerizes with HIF-1-beta and translocates into the nucleus where the HIF-1 complex binds to the hypoxia-response element (HRE) and activates expression of target genes such as VEGF (vascular endothelial growth factor). The HIF-1 pathway is essential to normal growth and development, and is involved in the pathophysiology of cancer, inflammation, and ischemia. Using a beta-lactamase reporter-gene under control of the hypoxia response element, a cell-based assay [CellSensor(TM) HRE-bla ME-180 from Life Technologies, Carlsbad, CA] was used to measure hypoxia-induced signaling. Tox21 10K library compounds were measured for their ability to induce the reporter gene activity.
Tox21 Assay Protocol Summary: HRE-bla ME-180 cells were dispensed at 2,000 cells per well in 6 uL of assay medium containing 0.5% dialyzed FBS into black wall/clear-bottom 1536-well plates using a Multidrop Combi (Thermo Scientific, Waltham, MA) dispenser. After the assay plates were incubated at 37C and 5% CO2 for 5 hrs, 23 nL of compounds dissolved in DMSO, positive controls or DMSO only was transferred to each well of the assay plate using a Pintool station (Kalypsys, San Diego, CA). The assay plates were incubated at 37C and 5% CO2 for 17 hrs. One uL of LiveBLAzerTM B/G FRET substrate (CCF4-AM) (Life Technologies) was added to each well using a Flying Reagent Dispenser (Aurora Discovery, San Diego, CA).
% is set by controls: 0 for no effect and ±100 for the full control effect.

SMILES | outcome | activation
CCC(C)(CCC(C)C)C(=O)O (stereo not given) | inactive | 
COc1nccnc1NS(=O)(=O)c1ccc(N)cc1 | inactive | 
CCCCN | inactive | 
COCCc1ccc(OCC2CO2)cc1 (stereo not given) | inactive | 
CCCCCCCCCCCCCC | inactive | 
CCC(C)NC(N)=O (stereo not given) | inactive | 
CC(=O)Nc1ccc(S(=O)(=O)Cl)cc1 | inactive | 
Cc1cc(Cl)c(C)cc1Cl | inactive | 
CCCC/C=C/C=C\C=O | inactive | 
CC(S)C(=O)NCC(=O)O (stereo not given) | inactive | 
CC(=O)NCCCCCC(=O)O | inactive | 
CCN(C)C(=O)Oc1cccc([C@H](C)N(C)C)c1 | inactive | 
CCC(CC)CO | inactive | 
COC(=O)C1CC(=O)C(C(=O)OC)CC1=O (stereo not given) |  | 0.935% [at 7.01 µM]
Cc1cccc(C)c1OCC(C)N (stereo not given) | inactive | 
Brc1ccc(-c2ccccc2)cc1 | inactive | 
O=S(O)(O)=S |  | -1% [at 7.01 µM]
OC[C@H](Cc1cccc(O)c1)[C@H](CO)Cc1cccc(O)c1 | inactive | 
CC(=O)Nc1ccc(S(=O)(=O)Nc2ccc([N+](=O)[O-])cc2)cc1 | inactive | 
CCCC(=O)C(C)=O | inactive | 

SMILES | outcome | activation
O=C(O)c1cc(Cl)cc([N+](=O)[O-])c1Cl | inactive | 
Cc1ccccc1N=O | inactive | 
CC1=CCC(C(C)C)=CC1 | inactive | 
CC(C)(C)OC(=O)c1ccc(O)cc1 | inactive | 
CC(C)c1ccc2cc(C(C)C)ccc2c1 | inactive | 
CC(C)=O | inactive | 
CCCCCCCCC1CCC(=O)O1 (stereo not given) | inactive | 
CC(C)OC(=O)CCCCC(=O)OC(C)C | inactive | 
C=C(C)C(=O)OCc1ccccc1 | inactive | 
CCCCCCCC/C=C\CCCCCCCC(=O)OCCCC |  | -1.44% [at 15.8 µM]
Cc1c(I)c(=O)n(-c2ccccc2)n1C | inactive | 
Nc1cccc(O)c1 | inactive | 
COC(=O)c1ccccc1C(=O)c1ccc(OCCN2CCCCC2)cc1 | inactive | 
C=CCCCCCCCCCCCC | inactive | 
Cc1cccc(OCC(O)CNC(C)(C)C)c1C (stereo not given) | inactive | 
CNS(=O)(=O)CCc1ccc2[nH]cc(C3CCN(C)CC3)c2c1 | inactive | 
Oc1cn2c(n1)Nc1ccc(Cl)c(Cl)c1C2 |  | -0.566% [at 15.8 µM]
CC(C)N(c1ccccc1)C(C)C | inactive | 
C=C1CC/C=C(\C)CC[C@@H]2[C@@H]1CC2(C)C | inactive | 
CCOC(=O)[C@H](CCc1ccccc1)N[C@@H](C)C(=O)N1C(=O)N(C)C[C@H]1C(=O)O | inactive | 
